Screening results from PubChem BioAssay.
In the library only some 1.3% were active in any assay of this set; here they are far more common.
PREPL inhibitor: PREPL enzyme inhibitors, primary screen, biochemical, fluorescence polarization; recombinant PREPL, fluorescence polarization activity-based probe; 320,000 compounds, 0.68% hits; AID 2751, 2010; inhibition, % at 5.96 µM; in the data active = inhibition above about 43%
PME-1 inh: PME-1 inhibitors via competitive probe labeling, primary screen, biochemical, fluorescence polarization, FP-Rh probe, HTS; Protein phosphatase methylesterase 1 (Homo sapiens), Q9Y570; recombinant PME-1; inhibition, % at 5.9 µM; 320,000 compounds, 0.53% hits; AID 2130, 2009;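 active = inhibition above the campaign mean of all compounds plus 3 SD, cut at about 26% in these data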;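 also: competitive labeling of PME-1 active site by serine hydrolase directed probe; inhibitors block probe labeling so polarization falls and inhibition rises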
Fam108B inh: mouse Fam108B serine hydrolase inhibitors, primary screen, counter-screen for RBBP9 inhibitor project, biochemical, fluorescence polarization. inhibition, % at 9.51 µM. recombinant Fam108B, FP-Rh probe fluorescence polarization. 300,000 compounds, 0.33% hits;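 active = inhibition above the screen mean inhibition plus 3 SD, computed separately per campaign, cut at about 18% in these data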;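 also: inhibitors lower polarization as less probe binds the enzyme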
LYPLA2 counter: LYPLA2 inhibitors, primary screen, counter-screen for PME1 inhibitor project, biochemical, fluorescence polarization, FP-Rh probe ABPP. Acyl-protein thioesterase 2 (Homo sapiens), O95372. AID 2177, 2009. inhibition, % at 5.9 µM. 320,000 compounds, 0.38% hits. recombinant LYPLA2;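 active = inhibition above the screen-wide mean plus 3 SD, limit set per campaign, cut at about 26% in these data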
Target sequence (O95372 whole entry, looked up): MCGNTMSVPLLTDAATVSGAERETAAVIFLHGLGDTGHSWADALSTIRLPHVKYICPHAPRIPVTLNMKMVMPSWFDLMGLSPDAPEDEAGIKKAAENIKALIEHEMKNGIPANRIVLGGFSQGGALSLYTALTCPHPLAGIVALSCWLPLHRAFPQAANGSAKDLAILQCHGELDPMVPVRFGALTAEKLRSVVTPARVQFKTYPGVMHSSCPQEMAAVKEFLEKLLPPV
LYPLA1 inh: LYPLA1 inhibitors, primary screen, counter-screen for PME1 inhibitor project, biochemical, fluorescence polarization, FP-Rh probe ABPP | Acyl-protein thioesterase 1 (Homo sapiens), O75608 | recombinant LYPLA1 | inhibition, % at 5.9 µM | 320,000 compounds, 0.16% hits;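 active = inhibition above the mean of all tested compounds plus 3 SD, set per campaign, cut at about 14% in these data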;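 also: inhibitors block serine hydrolase probe labeling of LYPLA1 so polarization falls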
Target sequence (O75608 whole entry, looked up): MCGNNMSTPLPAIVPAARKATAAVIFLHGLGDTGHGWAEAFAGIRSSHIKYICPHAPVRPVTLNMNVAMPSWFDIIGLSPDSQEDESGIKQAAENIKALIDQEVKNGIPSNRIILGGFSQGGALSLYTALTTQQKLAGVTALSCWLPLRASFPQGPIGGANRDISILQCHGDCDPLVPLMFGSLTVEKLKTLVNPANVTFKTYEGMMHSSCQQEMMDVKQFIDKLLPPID
Fam108b inh conf: mouse Fam108b serine hydrolase inhibitors, confirmation, counter-screen for RBBP9 inhibitor project, biochemical, fluorescence polarization, triplicate; inhibition, % at 9.51 µM; AID 1978, 2009; shares compounds with Fam108B inh; recombinant Fam108b, FP-Rh probe fluorescence polarization; 930 compounds, 44% hits;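 active = inhibition above a limit from the primary screen, the mean over all compounds plus 3 SD, cut at about 19% in these data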;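 also: inhibitors free the probe so polarization falls as inhibition rises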
Fam108b inh: inhibition of mouse Fam108b by HTS hits, late-stage follow-up, biochemical, gel-based ABPP, soluble recombinant form; inhibition, % at 20 µM; AID 588649, 2011; shares compounds with Fam108B inh; fluorophosphonate probe; 260 compounds, 44% hits; in the data active = inhibition above about 40%
Each line names hits and unclear results; the compound was inactive in the other large screens (follow-up assays come after a bar, where shown).

COc1ccc(NC(=O)Nc2cccc([N+](=O)[O-])c2)cc1Cl	PME-1 inh 42.3, Fam108B inh 31.7 | Fam108b inh conf 97.4 | Fam108b inh inactive
Cc1ccc(OC(=O)CN2C(=O)c3ccccc3C2=O)cc1C	none
COC(=O)c1ccccc1NC1=C/C(=N\S(=O)(=O)c2ccc(C(=O)O)cc2)c2ccccc2C1=O	Fam108B inh 56.9, LYPLA2 counter 26.4 | Fam108b inh conf 71.6 | Fam108b inh inactive
O=C(Nc1ccc(F)cc1)Nc1ccc(N2CCCC2)c(S(=O)(=O)Nc2ccccc2Cl)c1	Fam108B inh 25.4 | Fam108b inh conf 36.8 | Fam108b inh 95.0
O=C(Nc1cc(S(=O)(=O)N2CCOCC2)ccc1N1CCCC1)c1cnccn1	Fam108B inh 18.4 | Fam108b inh conf 22.7
Cc1ccc(-c2cc(-c3ccco3)c3c(N)c(C(=O)NN)oc3n2)cc1	Fam108B inh 30.0 | Fam108b inh conf inactive
CC(C)c1ccc(S(=O)(=O)/N=C2/C=C(Sc3ncn[nH]3)C(=O)c3ccccc32)cc1	PME-1 inh 41.5, Fam108B inh 57.5, LYPLA2 counter 36.3 | Fam108b inh conf 35.5
Cc1cccc2c(N=Nc3ccc(S(=O)(=O)Nc4cccc(Cl)c4)cc3[N+](=O)[O-])c(O)[nH]c12	PME-1 inh 31.6, Fam108B inh 36.1 | Fam108b inh conf 27.7
O=C(Nc1ccc(-c2csc(Nc3cccc(C(F)(F)F)c3)n2)cc1)c1cc([N+](=O)[O-])cc(C(F)(F)F)c1	Fam108B inh 41.1 | Fam108b inh conf inactive
CC(C)(C)c1nc2scc(-c3cccs3)c2c(=O)o1	Fam108B inh 54.9 | Fam108b inh conf 106.1 | Fam108b inh 85.0
O=C(COC(=O)c1cccc(Br)c1)Nc1ccc2[nH]c(=O)[nH]c2c1	none
Cc1ccn2c(NC3CCCC3)c(-c3ccncc3)nc2c1	none
COc1ccccc1N1CC=C(c2cccc([N+](=O)[O-])c2)NC1=O	none
COc1ccc(Cl)cc1Nc1nc(-c2sc(NC(=O)c3ccco3)nc2C)cs1	Fam108B inh 19.4 | Fam108b inh conf inactive
CCOc1ccc(OCC)c(NC(=O)c2nnn(CC(=O)Nc3cc(C)cc(C)c3)c2N)c1	none
O=C(CSc1ccc(-c2ccco2)nn1)NCc1ccccc1Cl	Fam108B inh 21.5 | Fam108b inh conf inactive
CC(=O)C1=C(O)C(=O)N(Cc2ccccc2)C1c1ccc(Br)cc1 (stereo not drawn)	none
COc1ccccc1NC(=O)Nc1nc(CC(=O)Nc2ccc(F)c(F)c2)cs1	Fam108B inh 20.2 | Fam108b inh conf inactive
Cc1onc(-c2c(F)cccc2Cl)c1C(N)=S	none
COc1ccc(C2C3=C(CC(C)(C)CC3=O)Nc3c2c(=O)[nH]c(=O)n3Cc2ccccc2)cc1 (stereo not drawn)	Fam108B inh 21.4 | Fam108b inh conf 22.3
Clc1ccccc1C(c1ccccc1)(c1ccccc1)n1ccnc1	Fam108B inh 31.9 | Fam108b inh conf 46.4 | Fam108b inh 45.0
O=C(NCc1ccccc1)c1ccc2c(c1)S(=O)(=O)c1cc(Cl)ccc1C2=O	none (no result: Fam108B inh)
CC(C)c1nc(-c2c(N)n(C)c(=O)n(C)c2=O)sc1C(=O)C(C)(C)C	none
O=C(NC1CC1)C1=C[C@H](c2ccc(Br)cc2)C[C@H](OCc2ccc(CO)cc2)O1	none
O=C(O)c1ccc(N/N=C/c2ccc(-c3cc(Cl)ccc3Cl)o2)cc1	Fam108B inh 22.2 | Fam108b inh conf inactive
COC(=O)CCNCCSc1nnc(-c2ccco2)n1Cc1ccccc1	none
Cc1ccc(NC(=O)CNC(=O)c2ccco2)c(Cl)c1	none
